# Measurements: PubChem BioAssay AID1626 (SRMLSC, 2009)
# In all, about 220,000 compounds went through this assay and about 2,000 (0.91%) were called active. Roughly 2% stayed inconclusive and do not appear here. Not all results are given here. Measured potencies and affinities stand elsewhere. Unmarked numbers belong to inactive results. No stated cut-off is given here; in the data, inconclusive means inhibition above about 80% without an active follow-up result; inactive means below that; test concentration not stated here.
# Experiment: M. tuberculosis H37Rv growth inhibitors, H37Rv strain (AID 1626);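 further: bacteria incubated seven days before Alamar blue readout; 0% = bacteria only wells and 100% = bacteria with antibiotic wells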
# Conditions: stronger effect = higher value, concentration not given here
row,Structure (SMILES),inhibition [%]
1,CCC(C)NC(=O)CN(c1cc(C)ccc1OC)S(C)(=O)=O (configuration not stated),-5.3
2,CCOc1ccc(-c2nnc(N3CCCCC3)c3ccccc23)cc1,-1.05
3,c1nc(NCC2(N3CCOCC3)CCCCC2)c2ccsc2n1,-2.31
4,O=S(=O)(c1ccccc1F)N1CCN(C(=S)NCc2ccccc2)CC1,-2.02
5,O=C(Nc1cccc(F)c1)C1CCN(C(=O)c2ccc(Cl)cc2)CC1,-0.97
6,CCN(CC(=O)Nc1ccc(C(=O)OC)cc1)Cc1ccccc1,7.78
7,COc1ccc(N2CC(C(=O)Nc3nnc(SCC(=O)c4ccccc4)s3)CC2=O)cc1 (configuration not stated),11.9
8,CCN(CC)CCC(c1ccc(N(C)C)cc1)c1c(OC)cc(OC)c2ccc(=O)oc12 (configuration not stated),-0.96
9,CCN(CC)CCC(c1cc(OC)c(OC)c(OC)c1)c1c(OC)cc(OC)c2c(-c3ccccc3)cc(=O)oc12 (configuration not stated),12.6
10,CCN(CC)CCC(c1cc(OC)c(OC)c(OC)c1)c1c(OC)cc(OC)c2ccc(=O)oc12 (configuration not stated),-19
11,CCN(CC)CCC(c1cc(OC)c(OC)c(OC)c1)c1c(OC)cc(OC)c2c(C)cc(=O)oc12 (configuration not stated),-8.36
12,Cc1ccc(CNc2ncccc2-c2nc3cc(Cl)ccc3o2)cc1,-4.72
13,COc1ccc(NC(=O)c2cccnc2Nc2ccc(OC)cc2)cc1,10.9
14,CN(C)CCCCCCCCCCC(=O)/C=N/O,7.54
15,CCn1ncc(CN2CCN(Cc3ccc(OC)c(C)c3C)C(CCO)C2)c1C (configuration not stated),3.6
16,N[C@@H](Cc1c[nH]c2ccccc12)c1nnc(SCc2ccccc2)o1,-10.5
17,CCOC(=O)COc1ccc2c3c(c(=O)oc2c1C)CCC3,76.7
18,Cc1cc2oc(=O)c3c(c2cc1OCc1nn[nH]n1)CCCC3,-6.49
19,COCCCn1c(SCC(=O)OC2CCCCC2)nnc1-c1ccco1,-15.4
20,Cc1ccccc1SCc1noc(C(=O)NCC2CCCO2)c1C(=O)O (configuration not stated),-6.27
21,COc1ccc(-n2c(O)c(C(C)=NCCCn3ccnc3)c(=O)[nH]c2=O)cc1,-3.9

row,Structure (SMILES),inhibition [%]
1,O=C(Nc1ccc(NC(=S)NC(=O)c2cccs2)cc1)c1ccco1,-2.57
2,O=C(OCC(=O)N(C1CCCCC1)C1CCCCC1)c1ccco1,-7.12
3,CCc1[nH]nc2c1C1(CCOC1C)C(C#N)=C(N)O2 (configuration not stated),-2.61
4,Cn1c(=O)[nH]c(=O)c2c1nc([N+](=O)[O-])n2Cc1ccccc1,72.1
5,CCCn1c(Sc2nc3c(c(=O)[nH]c(=O)n3C)n2CCC)nc2c1c(=O)[nH]c(=O)n2C,3.31
6,CC(C(=O)c1ccccc1)N1C(=O)c2ccccc2C1=O (configuration not stated),-3.22
7,N#Cc1cccnc1N1CCC(C(N)=O)CC1,-8.98
8,O=C(N/N=C/c1ccc2c(c1)OCO2)C(=O)Nc1ccc2ccccc2c1,1.96
9,O=c1c2ccccc2nc(-c2ccc(Cl)cc2Cl)n1O,1.38
10,CSc1ccccc1NC(=O)c1ccc(C)o1,-1.2
11,CN(C)CCCN1c2ccccc2Sc2ccccc21,-4.11
12,COc1ccc2c(c1)Sc1ccccc1N2CCN(C)C,2.43
13,O=c1[nH]c2cccnc2c2ccsc12,-1.93
14,Cc1ccc(/C=N/N2CCN(c3ccncc3S(=O)(=O)N3CCCCC3)CC2)cc1,7.81
15,Cc1cc2c(s1)CCCCC(=O)N2,-2.34
16,O=C1CCCc2sc3c(c2N1)CCCCC3,-8.7
17,Cc1cc(C(=O)NC(Cc2ccccc2)C(=O)O)c(C)o1 (configuration not stated),1.76
18,O=C(CNC(=S)N(CCCN1CCOCC1)Cc1cccs1)NCCN1CCOCC1,5.22
19,NC(=O)CN1C(=O)C2C3c4ccccc4C(c4ccccc43)C2C1=O (configuration not stated),2.42
20,CCNc1nc(NCC)nc(N/N=C/c2cc(OC)c(OC)c(OC)c2)n1,-2.94
21,Cc1[nH]n(-c2ccccc2)c(=O)c1-c1ccccc1,-7.21

row,Structure (SMILES),inhibition [%]
1,Cc1cc(-c2c(C)[nH]n(-c3ccc(Cl)cc3)c2=O)n[nH]1,65.3
2,CCOC(=O)C1=C(O)/C(=C/c2ccc(OCC(=O)O)c(OC)c2)SC1=Nc1ccc(OC)cc1,17.4
3,CCNc1nc(N2CCCC2)nc(N2CCCC2)n1,1.64
4,CC(C)(C)Nc1nc(N2CCCC2)nc(N2CCCC2)n1,14.2
5,COc1ccc(N2CCN(c3nc(Nc4ccc(C)c(F)c4)nc(N4CCCC4)n3)CC2)cc1,1.07
6,CCOc1ccc(Nc2nc(N3CCCC3)nc(N3CCN(c4ccc(OC)cc4)CC3)n2)cc1,-4.38
7,O=C(NC(=S)NCCSc1ccccc1)c1cccnc1,4.56
8,COc1ccc(S(=O)(=O)NC2CCCCC2)cc1-n1cnnn1,-10.3
9,Fc1cccc(Cl)c1/C=N/Nc1ccccn1,3.42
10,C=CCn1c(O)c(/C=C2/C=CC=N2)c(=O)[nH]c1=O,49
11,Cn1c(O)c(/C=C2/C=CC=N2)c(=O)[nH]c1=O,1.64
12,COc1ccc(Cn2c(O)c(/C=N/NC(=O)c3ccccc3)c(=O)[nH]c2=O)cc1,-2.76
13,O=c1[nH]c(=O)n(Cc2ccccc2Cl)c(O)c1C=Nc1ccc(F)cc1,3.81
14,O=C(NC1CCCCC1)N1CCCc2ccccc21,-7.82
15,Cc1ccc(CC2C(=O)N(CC(=O)O)C(=O)C2C)cc1 (configuration not stated),-14.9
16,CCCCNC(=O)Nc1ccccn1,-6.21
17,O=C(Nc1ccccn1)C(=O)Nc1ccccn1,-5
18,CC(O)Cc1cn([C@@H](CCCCNC(=O)OC(C)(C)C)C(=O)N2CCN(C(=O)OC(C)(C)C)CC2)nn1 (some centres not stated),-10.7
19,CO/C=C/C#CC1(O)CCN(C)CC1,-1.81
20,O=C(NCC1CCCO1)c1cc(C(=O)c2ccc(Cl)cc2Cl)c[nH]1 (configuration not stated),2.36
